# Assay outcomes: PubChem, several laboratories
# In the library only some 1.7% were active in any assay of this set; here they are far more common.
# BJeLR lethal = BJeLR cell viability loss; BJeLR (HRASV12) viability, CellTiter-Glo ATP luminescence, 48 h; inhibition, % (test concentration not listed); 300,000 compounds, 0.17% hits; AID 1554; in the data active = inhibition above about 50%
# PfHsp40 yeast = restores yeast growth despite PfHsp40 toxicity | S. cerevisiae expressing PfHsp40, growth rescue, ATP luminescence | growth rescue, % at 12.5 µM | 340,000 compounds, 0.68% hits | AID 504582; in the data active = growth rescue above about 28%, passing the limit was not always enough;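 also: yeast W303a lacking pdr1 and pdr3 grown in galactose medium; growth measured after three days at 30 °C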
# SSB-PriA inh = K. pneumoniae PriA-SSBct interaction inhibition. AlphaScreen SSBct-PriA binding, biotinylated peptide. inhibition, % at 33 µM. 430,000 compounds, 0.6% hits. AID 1272365; in the data active = inhibition mostly above about 37%, no sharp cut-off; inactive = mostly below about 20%;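 also: plate controls were negative control peptide for no effect and reference peptide for full effect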
# PrP UTR inh = inhibition of PrP 5' UTR reporter expression. cell-based PrP 5' UTR mRNA reporter, plate reader. 340,000 compounds, 0.35% hits. inhibition, % (no concentration beside the values); in the data active = inhibition above about 52%; also: 0 = median of the neutral control wells
# PrPC surface inh = inhibitors of human cell surface prion protein PrPC | P04156 | TR-FRET read-out | 370,000 compounds, 0.43% hits | AID 720596 | inhibition, % at 13.8 µM; in the data active = inhibition above about 24%; also: 0% = median of the test wells and 100% = reference compound wells
# Y pestis TopoI = blocks Yersinia pestis topoisomerase I activity; Y. pestis Topo-I cleavage product accumulation, plate reader; activity, % at 10 µM; 360,000 compounds, 0.064% hits; in the data active = activity above about 50%, passing the limit was not always enough
# PrPC confirm = cell surface PrPC inhibition, TR-FRET confirmation; inhibition, % at 13.8 µM; cell surface PrPC level; 1,500 compounds, 65% hits; AID 743200; shares compounds with PrPC surface inh; in the data active = inhibition above about 25%
# LD9 cytotox = kills or reduces viability of LD9 cells in PrPc counter-screen. shares compounds with PrPC surface inh. LD9 cells cytotoxicity, luminescence viability. inhibition, % at 13.8 µM. 1,500 compounds, 29% hits. AID 743201; in the data active = inhibition above about 9.5%
# Starred values were filed as active, the others as inactive; i = inactive; / = no result given; ! = repeats disagree.
SMILES,BJeLR lethal,PfHsp40 yeast,SSB-PriA inh,PrP UTR inh,PrPC surface inh,Y pestis TopoI,PrPC confirm,LD9 cytotox
COC(=O)C1CCN(C(=O)c2nn(-c3ccc(F)cc3)cc2OCc2ccccc2)CC1,/,/,9,/,/,/,/,/
O=C(NCCCN1CCN(c2ccccc2F)CC1)Nc1ccccc1[N+](=O)[O-],10,1,13,-6,-9,0,/,/
O=C(COc1cccc2c1CCN(Cc1ccccc1)C2=O)N1CCCCC1,-4,2,13,-8,29*,13,18,-3
S=c1nc(Cc2ccc(Cl)cc2)[nH]c2ccccc12,-3,1,-11,-16,29*,21,60*,-3
CCOC(=O)CSc1nc(COc2ccccc2)nc2ccccc12,-4,-1,1,-4,59*,9,60*,8
O=C(Nc1ccc(OCc2ccccc2)cc1)c1cccs1,-1,0,-7,-41,25*,2,16,2
COc1nccnc1OC1CCCN(C(=O)c2cc(C)cs2)C1 (stereo not given),/,/,-3,/,/,/,/,/
CC(C)(C)c1ccc(NC(=O)COc2ccc(-n3ccnc3)cc2)cc1,14,1,17,16,28*,30,21,12*
Cc1cc2sc(C(=O)O)c(C)c2s1,-6,2,1,-1,30*,0,42*,-6
NC(=NOC(=O)c1ccccc1)c1ccccn1,/,/,7,/,/,/,/,/
Cc1ncc(CO)c(/C=N/NC(=O)c2cc3c(s2)CCCC3)c1O,8,19,/,13,40*,-12,23,15*
CNC(=O)CN(C)C(=O)c1cc2c(=O)[nH]c(C)cn2n1,/,/,-2,/,/,/,/,/
COC(=O)c1ccc(NC(=O)Cn2c(-c3nonc3N)nc3ccccc32)cc1,3,12,-6,-17,-3,1,/,/
COC(=O)[C@H]1[C@@H](O)[C@@]2(O)c3c(OC)cc(OC)cc3O[C@@]2(c2ccc(OC)cc2)[C@@H]1c1ccc(F)cc1,/,/,/,/,83*,/,91*,20*
CCCSc1ccc([C@H]2N[C@@](CC(C)C)(C(=O)OC)[C@H]3C(=O)N(C)C(=O)[C@@H]23)cc1,-7,-1,-5,-39,-6,11,/,/
O=[N+]([O-])c1ccc(Cl)c(S(=O)O)c1,/,/,-2,/,/,/,/,/
CC(=O)NC(c1ccc2ccccc2c1)c1ccc2cccnc2c1O (stereo not given),35,85*,9,41,38*,-4,25*,31*
CSc1sc(-c2ccnc(SCC(=O)C(C)(C)C)n2)c2c1C(=O)CC(C)(C)C2,-6,-1,-2,-15,32*,3,48*,-1
O=C(NN=C(c1ccccc1)c1ccccn1)c1ccccc1Cl,/,/,-7,/,/,/,/,/
CCOC(=O)c1c(-c2ccc(-c3ccccc3)cc2)csc1NC(=O)CCN1CCN(CC)CC1,/,/,26,/,/,/,/,/
O=C(CSc1cccc2cccnc12)N/N=C/c1ccc(Br)cc1,/,/,i,/,/,/,/,/
O=C(CN1CSCC1=O)Nc1nc(-c2ccccn2)cs1,/,/,56,/,/,/,/,/
CC(=O)NC(=S)Nc1ccc(NC(=O)COc2ccc(Cl)cc2)cc1,-12,1,-26,-17,41*,-7,12,-5
COc1cccc(-c2ccc3nnc(SCC(=O)Nc4cc(C)on4)n3n2)c1,/,/,-4,/,/,/,/,/
Cc1cc(NC(=O)/C=C/c2cccs2)no1,/,/,-12,/,/,/,/,/
SMILES,BJeLR lethal,PfHsp40 yeast,SSB-PriA inh,PrP UTR inh,PrPC surface inh,Y pestis TopoI,PrPC confirm,LD9 cytotox
COc1ccc(C(=O)Nc2nc(-c3ccccc3)ns2)cc1,/,/,-7,/,/,/,/,/
COc1ccc(C(=O)N/N=C(\c2ccccc2)c2ccccn2)cc1,24,86*,/,31,28*,9,26*,39*
CN1CCc2cc(C(CNC(=O)c3c(F)cccc3F)N3CCOCC3)ccc21 (stereo not given),/,/,-8,/,/,/,/,/
O=C(Oc1ccccc1)N1CCC(CNS(=O)(=O)c2ccc(Br)s2)CC1,/,/,-16,/,/,/,/,/
CCN1/C(=C/C=C/C2=[N+](CC)c3ccccc3C2(C)C)C(C)(C)c2ccccc21,/,/,/,/,77*,-6,96*,78*
CCCCn1c(=O)[nH]c(=O)c2c1nc(Cn1ncc(Cl)c(Cl)c1=O)n2CCC,-27,0,-5,-29,44*,7,43*,71*
CC(C)C(=O)NC(c1cccc([N+](=O)[O-])c1)c1ccc2cccnc2c1O (stereo not given),19,228*,-1,22,29*,9,22,28*
O=C(CCc1ccccc1)Nc1cccc(NC(=O)CCc2ccccc2)c1,-10,0,-11,/,25*,10,11,-4
CCOc1ccc(NC(=O)Nc2cccn(Cc3ccccc3)c2=O)cc1,6,1,-3,-26,30*,-1,15,-7
Cc1onc(-c2ccccc2Cl)c1C(=O)NCc1ccc2c(c1)cc(C)n2C,9,3,21,-13,66*,-1,10,-3
CCN(CC)S(=O)(=O)c1ccc2c(c1)nc(CCC(=O)OCC(=O)Nc1cc(Cl)cc(Cl)c1)n2C,-1,3,0,-9,28*,15,2,-1
COc1ccccc1NC(=O)Nc1nc(CC(=O)Nc2ccc(Br)cc2F)cs1,/,/,-13,/,/,/,/,/
C=C[C@@]1(C)CC(=O)[C@]2(O)[C@@]3(C)[C@@H](O)CCC(C)(C)[C@@H]3[C@H](O)[C@H](OC(C)=O)[C@@]2(C)O1,-10,-1,-7,1,34*,6,26*,-9
Cc1cccc(N2CCN(C(=O)c3cc(S(=O)(=O)N4CCCC4)cn3C)CC2)c1C,16,1,-5,2,24*,26,16,4
CC(CNC(=O)c1cc(COc2ccc3ncccc3c2)on1)c1ccccc1 (stereo not given),-1,9,-8,-21,25*,38,22,17*
O=C(NCCCn1ncccc1=O)c1cc2n(n1)CCCO2,/,/,-11,/,/,/,/,/
COc1ccc(N2CC(NC(=O)Nc3ccc(C(N)=O)cc3)CC2=O)cc1 (stereo not given),/,/,-6,/,/,/,/,/
COc1ccc2c(c1)[C@H]1[C@H](CO2)[C@H](c2ccccc2)[C@]2(C)C(=O)Nc3ccc(C)cc3C(=O)N12,/,20,17,-93,16,26,/,/
O=C(Nc1ccc(OC(F)(F)F)cc1)Nc1cccc([N+](=O)[O-])c1,3,0,-8,-35,26*,-21,43*,41*
O=C(CSc1cccc2cccc(Cl)c12)NC1=NCCS1,9,0,-14,-21,29*,1,45*,-4
O=C(CCC(=O)c1cccs1)NC(c1ccccc1)c1ccccc1,0,-1,3,-4,33*,-2,-2,-2
O=C(Cn1cnc2c(cnn2-c2cccc(Cl)c2)c1=O)Nc1ccc2c(c1)OCCO2,/,/,-2,/,/,/,/,/
O=C(CCc1ccccc1)Nc1ccc2c(c1)CN(C(=O)c1ccccc1)CC2,/,/,-3,/,/,/,/,/
